Molecules are shown by their SMILES. The source made the active and inactive calls.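 Rule for the calls: active = EC50 at or below 10 µM; inactive = EC50 above 10 µM.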 A value given as a limit tells only on which side of the number the result lay.

The assay can be described thus: fluorescence interference artefacts, compound only, dose response, artefact control for cardiac thin filament activator project, biochemical, no RTF in test wells (AID 504697).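 Note: emission near 535 nm under roughly 485 nm excitation as for IANBD.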 The following applies: compound-only fluorescence in RTF assay buffer with Ca2+ (no RTF in test wells), artifact counterscreen.

For the molecule `COc1ccc(NC(=O)/C(C#N)=C\c2ccc(N3CCOCC3)o2)cc1`, the EC50 is 3.63 µM (active).

As for `CCOC(=O)/C(=C/C=C1\Sc2cc(OCC)c(OCC)cc2N1CC)C(C)=O`, the EC50 is 0.48 µM (active).

Consider `Fc1ccc(-c2[nH]ncc2CN(CC2CCC2)CC2CCCO2)c(F)c1` (stereo not given), for which the EC50 is > 71.5 µM (inactive).

For `O=C(OCCN1C(=O)c2cccc3c(N4CCOCC4)ccc(c23)C1=O)c1ccc(Cl)cc1Cl`, the half-maximal effective concentration (EC50) was 2.52 µM (active).

As for `CC1=CC(=C(C#N)c2nc3ccccc3s2)C=C(C)N1c1ccc(F)cc1`, the EC50 was 22.2 µM (inactive).

For `Oc1ccc2ccc3cccc[n+]3c2c1`, the EC50 was 2.46 µM (active).

`O=C(/C=C/c1cn(CC(O)CN2CCCCC2)c2ccccc12)c1cccs1` (stereo not given): the EC50 is 34.6 µM (inactive).

For the molecule `Cn1cnnc1Sc1nc2ccccc2nc1NS(=O)(=O)c1ccccc1`, the EC50 was > 71.5 µM (inactive).

Consider `COc1ccccc1NC(=O)COC(=O)c1cnc(C)cn1`, for which the EC50 is > 71.5 µM (inactive).

In the case of `CCN(CC)c1ccc(/C=C2\SC(N)=NC2=O)cc1`, the EC50 was 30.6 µM (inactive).

`COc1ccc(/C=C2\SC(=S)N(CCCC(=O)Nc3ccccc3C(=O)O)C2=O)cc1OC`: the EC50 was 53.3 µM (inactive).

In the case of `Cc1cc(C)c2nc(NC(=O)C3CCCO3)sc2c1` (stereo not given), the EC50 is > 71.5 µM (inactive).

Turning to `CC(C)CN1CCN(Cc2cccn2-c2ccc(Cl)cn2)CC1CCO` (stereo not given), the EC50 was > 71.5 µM (inactive).

In the case of `Nc1ccc2nc3c(=O)[nH]c(=S)[nH]c3nc2c1`, the EC50 was 2.93 µM (active).

Regarding `CC(Oc1ccc(F)cc1)C(=O)Nc1sc2c(c1C(=O)NCc1cccnc1)CCCC2` (stereo not given), the EC50 was > 71.5 µM (inactive).

On to `COc1cccc(CC(NC(C)=O)C(=O)NC2CCN(c3nc(C)cc(C)c3C#N)CC2)c1OC` (stereo not given), for which the EC50 was > 71.5 µM (inactive).

Turning to `CC(=O)Nc1ccc2cc3ccc(NC(C)=O)cc3nc2c1`, the EC50 was > 71.5 µM (inactive).

Turning to `COc1ccccc1-c1nnc(SCc2nc3ccccc3s2)n1C`, the EC50 was > 71.5 µM (inactive).

On to `O=C(c1ccc(COc2ccccc2Br)o1)N1N=C(C(F)F)CC1(O)C(F)F` (stereo not given), for which the EC50 was > 71.5 µM (inactive).

Regarding `COc1ccc(S(=O)(=O)N2CN(Cc3ccco3)c3nc4ccccc4nc32)cc1`, the EC50 is > 71.5 µM (inactive).

In the case of `O=C1c2ccccc2C(Nc2cccnc2)N1Cc1ccccc1Cl` (stereo not given), the EC50 was > 71.5 µM (inactive).

As for `CC(C)(C)C(=O)/C=c1\s/c(=C\c2ccc(-c3ccc([N+](=O)[O-])cc3)o2)c(=O)n1CC(=O)NC(N)=O`, the EC50 was 1.72 µM (active).

As for `N#C/C(=C\c1ccc(-c2ccc(F)cc2)o1)C(=O)Nc1nc(-c2cccs2)cs1`, the EC50 was > 71.5 µM (inactive).

For `COc1cc(OC)c(C(=O)OC(C)C(=O)Nc2cccc(C(F)(F)F)c2)cc1OC` (stereo not given), the EC50 is > 71.5 µM (inactive).

Regarding `COc1ccccc1N1CCN(c2ccc([N+](=O)[O-])cc2Cl)CC1`, the EC50 is > 71.5 µM (inactive).

Regarding `COc1ccc(C)cc1NC(=O)C12CCC(C)(C(=O)O1)C2(C)C` (stereo not given), the EC50 was > 71.5 µM (inactive).

Regarding `O=C1c2ccsc2SCCN1Cc1ccc(F)cc1`, the EC50 was > 71.5 µM (inactive).

For `Cc1ccc(N2C(=O)C3C(C(=O)c4ccccc4)=NN(c4ccccc4)C3C2=O)cc1` (stereo not given), the EC50 was 33.8 µM (inactive).

Turning to `Cc1cc(NC(=O)COC(=O)C(Cc2ccccc2)NC(=O)c2ccco2)no1` (stereo not given), the EC50 was > 71.5 µM (inactive).

Regarding `O=C(CNCc1cccs1)Nc1ccc(S(=O)(=O)N2CCCCC2)cc1`, the EC50 was > 71.5 µM (inactive).

For `CN(/N=C/c1ccc(-c2ccc([N+](=O)[O-])cc2)o1)c1ccccc1`, the EC50 is > 71.5 µM (inactive).

`COC(=O)C(=N/Nc1ccccc1C(=O)OC)/C(C)=N/O`: the EC50 is > 71.5 µM (inactive).

For `COc1ccccc1NS(=O)(=O)c1cc([N+](=O)[O-])ccc1N/N=C/c1c(C)[nH]c2ccccc12`, the EC50 is 9.25 µM (active).

Regarding `CCCN1C=CC(=CC=C(C#N)C#N)C=C1`, the EC50 is 19.9 µM (inactive).

On to `CCN1/C(=C/c2ccc3cc(C)ccc3[n+]2CC)Sc2ccccc21`, for which the EC50 is > 71.4 µM (inactive).

Consider `NC(=O)C1CCN(C(=O)c2ccc(-c3ccccc3)cc2)CC1`, for which the EC50 is > 71.6 µM (inactive).

On to `Cc1cccc(/C=N/n2c(-c3ccncc3)n[nH]c2=S)c1`, for which the EC50 was > 71.5 µM (inactive).

`CN(/N=C/c1ccc(N(C)C)cc1)C1=NS(=O)(=O)c2ccccc21`: the EC50 was 22.5 µM (inactive).

In the case of `CC1(C)CC(=O)C=C(Nc2ccccc2N)C1`, the EC50 is > 71.5 µM (inactive).

In the case of `COc1ccc(/C=C/C(=O)NC(=S)Nc2ccc(C(=O)O)cc2)cc1`, the EC50 was > 71.5 µM (inactive).

Usually EC50 stands for the concentration needed to bring the measured effect to its halfway point.
